# In article PMC4336329 (PLoS ONE, 2015):
# Out of some 310,000 compounds screened, about 14,000 (4.5%) showed an effect of 50% or more. Effects have a minus sign here. This is one part of a sample in which strong results are shown more often than they occur. Where a SMILES comes first, the peptide text is derived from it. The star is where a group is joined. Boc = CC(C)(C)OC(=O)*
# Target: human ether-à-go-go-related gene (hERG) potassium channel (human, UniProt Q12809)
# Test: primary screen, population patch clamp on CHO cells stably expressing hERG; higher = less effect of the substance
# 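Further: peak tail current of the secondary pulse compared with the same well before compound.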
# human ether-à-go-go-related gene (hERG) potassium channel, sequence (Q12809 whole entry, looked up): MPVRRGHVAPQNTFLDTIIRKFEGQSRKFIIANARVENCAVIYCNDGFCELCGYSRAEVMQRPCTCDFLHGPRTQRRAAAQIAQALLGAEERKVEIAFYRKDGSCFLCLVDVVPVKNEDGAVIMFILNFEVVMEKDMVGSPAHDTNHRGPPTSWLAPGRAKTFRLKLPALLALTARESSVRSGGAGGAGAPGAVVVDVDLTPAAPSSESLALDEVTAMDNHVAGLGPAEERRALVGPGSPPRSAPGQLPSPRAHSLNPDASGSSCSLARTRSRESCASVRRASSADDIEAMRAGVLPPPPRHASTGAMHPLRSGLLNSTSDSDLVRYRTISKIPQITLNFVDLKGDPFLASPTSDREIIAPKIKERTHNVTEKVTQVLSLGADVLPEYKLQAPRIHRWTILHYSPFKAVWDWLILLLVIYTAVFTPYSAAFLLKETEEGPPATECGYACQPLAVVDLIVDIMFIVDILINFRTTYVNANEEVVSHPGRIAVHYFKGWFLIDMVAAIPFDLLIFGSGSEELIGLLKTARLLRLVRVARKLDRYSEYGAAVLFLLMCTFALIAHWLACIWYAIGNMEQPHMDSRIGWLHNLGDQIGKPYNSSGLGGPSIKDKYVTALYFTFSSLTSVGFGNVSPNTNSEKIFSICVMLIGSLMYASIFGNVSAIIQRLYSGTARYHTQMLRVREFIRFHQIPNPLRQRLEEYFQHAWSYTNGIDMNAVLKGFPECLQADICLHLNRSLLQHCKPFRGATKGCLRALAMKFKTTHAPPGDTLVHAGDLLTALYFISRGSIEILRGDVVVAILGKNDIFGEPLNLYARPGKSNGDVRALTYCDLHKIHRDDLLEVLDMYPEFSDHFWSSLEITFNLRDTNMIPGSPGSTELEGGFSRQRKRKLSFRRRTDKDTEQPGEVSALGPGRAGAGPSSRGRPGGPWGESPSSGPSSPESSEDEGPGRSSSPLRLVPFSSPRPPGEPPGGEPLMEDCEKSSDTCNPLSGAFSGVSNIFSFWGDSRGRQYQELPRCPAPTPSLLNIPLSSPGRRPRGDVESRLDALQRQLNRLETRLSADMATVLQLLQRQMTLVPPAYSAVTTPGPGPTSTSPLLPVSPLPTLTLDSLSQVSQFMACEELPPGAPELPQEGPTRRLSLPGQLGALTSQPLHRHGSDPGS
row,Compound,"hERG current change (%, negative = inhibition) at 10uM [%]"
1,N#Cc1nc(-c2ccccc2F)oc1N1CCN(C(=O)c2ccco2)CC1,-18.2
2,CC12CC3CC(C)(C1)CC(C(=O)NCc1ccncc1)(C3)C2,9.2
3,CCCCn1nnc(NC(=O)c2ccc(-c3cccc(Cl)c3)o2)n1,-40.8
4,CSCCCNC(=O)c1ccc(OC2CCN(CCc3ccccc3)CC2)cc1,-75.2
5,Cc1cc(C)c(NC(=O)CN(C)CC(=O)N(C)CC(=O)Nc2c(Cl)cccc2Cl)c(C)c1,9.65
6,O=C(NC1CCN(Cc2ccccc2)CC1)c1ccccc1F,-23.7
7,CC(C)CCn1c(CN(C)Cc2ccccc2)nc2c1c(=O)n(C)c(=O)n2C,-43.9
8,Cc1cc(=O)oc2cc(OCC(=O)c3ccccc3)ccc12,10.9
9,Cc1ccc(C)c(CN2CCC(CNC(=O)Nc3ccc(C)c(F)c3)CC2)c1,-27.5
10,CCn1c(=O)[nH]c(=O)c2c(N)c(C(=O)c3cc(F)ccc3F)sc21,-57.4
11,Cl.O=C(OCCN1CCOCC1)c1ccc(Cl)cc1Cl,-0.913
12,CCCc1ccc(OCc2ccc(C(=O)O)o2)c(OC)c1,8.51
13,Cc1cc(C(=O)Nc2ccc(C)c(S(=O)(=O)N3CCOCC3)c2)c(C)o1,-6.59
14,O=C1C=C(c2ccc(-c3ccccc3)cc2)C[C@@H](c2ccc(Cl)cc2)C1,21.8
15,CCN(C(=O)COC(=O)c1cc([N+](=O)[O-])ccc1N1CCOCC1)c1ccccc1,-34.3
16,O=C(CCCNC(=O)/C(=C/c1ccc(F)cc1)NC(=O)c1ccccc1)OCc1ccccc1,-64.3
17,Cc1ccc(SCC(=O)c2cc(C)c(O)c(C)c2)cc1,-3.19
18,CCN(CC)c1ccc(NC(=S)NCC2CCCO2)cc1 (stereo not shown),7.83
19,Br.N=c1n(CCN2CCOCC2)c2ccccc2n1Cc1ccccc1Br,-72.9
20,Cc1ccc(CS(=O)(=O)Cc2ccc(C(=O)NCCCN3CCOCC3)o2)cc1,6.75
21,Cc1cccc(N2CCN(C(=O)c3cc(S(=O)(=O)N4CCCC4)cn3C)CC2)c1C,-38
22,CC1=C(C(=O)OC(C)C)C(c2ccc(Br)s2)NC(=O)N1 (stereo not shown),-48

row,Compound,"hERG current change (%, negative = inhibition) at 10uM [%]"
1,O=C(c1ccco1)N1CCN(C(=O)c2ccccc2OCc2ccc(Cl)cc2)CC1,-75.9
2,CC(C)C(NC(=O)c1ccccc1F)C(=O)OCC(=O)c1ccc(F)cc1 (stereo not shown),-9.49
3,CCSc1nnc(NC(=O)c2cccnc2Cl)s1,16.3
4,COc1ccc(CNC(=O)CCC(=O)N2CCN(S(=O)(=O)c3ccc(Cl)cc3)CC2)cc1,22.3
5,CC1(C)CC2CC(C)(CN2C(=O)C23CCC(C)(C(=O)O2)C3(C)C)C1 (stereo not shown),-8.69
6,Cl.Clc1cccc(CN2C3=NCCCN3c3ccccc32)c1,-75.4
7,CN(C)S(=O)(=O)c1cccc(NC(=O)CSc2nc3ccccc3[nH]2)c1,-22.2
8,CCC1C(=O)CC(c2ccc([N+](=O)[O-])cc2)NC1c1ccc([N+](=O)[O-])cc1 (stereo not shown),-76.3
9,Cn1ncc2c(NNC(=O)c3ccccc3Cl)ncnc21,10.1
10,Cc1cc(C)cc(CC2CC(=O)N(c3cc(C)on3)C2=O)c1 (stereo not shown),0.808
11,COc1ccc(NC(=O)NCCCN2CCCC2=O)cc1,4.11
12,CSCc1nnc(NC(=O)c2ccc(S(=O)(=O)N(C)C)cc2)o1,20.7
13,CC(=O)Nc1ccccc1C(=O)C(=O)Nc1cccc(C(=O)NCc2ccc(C)cc2)c1,-58.3
14,Cc1[nH]n(-c2ccccc2)c(=O)c1/C=N/n1c(C)nc2ccccc2c1=O,11.8
15,CCCOc1ccc(C(=O)N/N=C/c2ccc(-c3ccc(S(=O)(=O)Nc4ncccn4)cc3)o2)cc1,-7.38
16,O=C(Nc1cccnc1)c1cc2cc(Br)ccc2o1,8.93
17,Cc1ccc(Cn2nnnc2CN2CCC(NC(=O)c3ccccc3F)CC2)cc1,-27.2
18,O=[N+]([O-])c1ccc(-c2ccc(S(=O)(=O)N3CCOCC3)cc2)cc1,-29.8
19,Cc1ccc(CC(=O)N2CCN(c3cccc(C(F)(F)F)c3)CC2)cc1,-9.64
20,CC1(C)Nc2ccccc2C(=O)N1c1ccccc1,20.5
21,CC(C)CN1CCC(=O)N([C@H](CSc2ccc(Br)cc2)Cc2ccccc2)CC1,-43.2
22,CCOC(=O)c1cnc2cc(C)nn2c1-c1ccccc1,3.92

row,Compound,"hERG current change (%, negative = inhibition) at 10uM [%]"
1,CC(C)(Oc1ccc(Cl)cc1)C(=O)OCC(=O)N1CCN(c2ccccc2)CC1,-7.02
2,CCN(Cc1ccccc1)C(=O)CN1C(=O)COc2ccc(S(=O)(=O)N3CCCCCC3)cc21,-8.9
3,Cc1ccc(-c2nn(C)c(=O)c3ccccc23)cc1S(=O)(=O)N1CCCC1,-40.6
4,CCN(CC)CCC(c1cc(OC)c(OC)c(OC)c1)c1c(OC)cc(OC)c2c(C)cc(=O)oc12 (stereo not shown),-48.5
5,COc1ccc(C(=O)Oc2cc(N)n(S(=O)(=O)c3ccccc3)n2)cc1,-7.73
6,O=C(Nc1ccccc1N1CCCCC1)c1cccc([N+](=O)[O-])c1,9.03
7,CCn1cnc2cc(NCc3ccc(OC)cc3)ccc21,-39.4
8,Cn1c(N2CCC(C(N)=O)CC2)nc2c1c(=O)n(Cc1ccc(Br)cc1)c(=O)n2C,-57.3
9,Oc1c(C(c2cccs2)N2CCN(c3ccccc3)CC2)sc2ncnn12 (stereo not shown),-33.6
10,COc1ccc(C(=O)CC(=O)C(=O)Nc2cc(OC)c(OC)c(OC)c2)cc1,8.58
11,CC1CCCCN1S(=O)(=O)c1ccc(C(=O)Nc2nnc(-c3ccco3)o2)cc1 (stereo not shown),-2.35
12,CCc1ccc(NC(=O)CN2CCc3ccccc3C2)cc1,-34.2
13,O=C(Nc1cc(C(F)(F)F)ccc1N1CCOCC1)c1cn2ccccc2n1,-2.98
14,CC1(c2ccccc2Cl)NC(=O)N(CC(=O)Nc2ccc(N3CCCCC3)cc2)C1=O (stereo not shown),-21.9
15,COc1ccccc1N1CCN(C2CCN(S(=O)(=O)c3ccc(NC(C)=O)cc3)CC2)CC1,0.727
16,CCN(CC)C(=O)/C(=C/c1ccc2c(c1)OCO2)NC(=O)c1ccc(Br)cc1,-70.5
17,O=C(C1CCN(c2nnc(-n3cccc3)s2)CC1)N1CCOCC1,-13.9
18,CCOC(=O)c1ccc(NC(=O)COc2ccccc2OC)cc1,2.1
19,COc1ccccc1N(CC(O)CN1CCCC1)S(=O)(=O)c1ccccc1 (stereo not shown),-4.48
20,COc1cccc(C(C(=O)NC2CCCC2)N(Cc2cccnc2)C(=O)Cc2cccs2)c1 (stereo not shown),-5.67
21,S=c1[nH]nc(-c2ccc3ccccc3n2)o1,17.2
22,CCN(CC)S(=O)(=O)c1cc(-c2nn(C)c(=O)c3ccccc23)ccc1C,-53.5

row,Compound,"hERG current change (%, negative = inhibition) at 10uM [%]"
1,O=[N+]([O-])c1ccc(CN2CCN(Cc3c[nH]c4ccccc34)CC2)cc1,-77.8
2,COCCCC1CCN(Cc2cn[nH]c2-c2cc(OC)c(OC)c(OC)c2)CC1,-61.8
3,CO/N=C/c1ccc(N2CCN(C(=O)c3cccc(C(F)(F)F)c3)CC2)c([N+](=O)[O-])c1,-43.5
4,CSc1ccccc1NC(=O)Cc1ccccc1,13.8
5,COc1ccccc1/C=C/C1=NC(=C\C=C/c2ccccc2)/C(=O)O1,3.98
6,Cc1nc2nc(C)c(CCC(=O)O)c(C)n2n1,8.07
7,Cc1ccc(C)c(OCCCNC2CCCC2)c1C.O=C(O)C(=O)O,-10.3
8,CN(C1CCCC1)C1CCN(C(=O)CNC(=O)/C=C/c2ccccc2)CC1,-53.8
9,Cc1ccc(S(=O)(=O)N(CC(=O)NCCSCc2ccco2)c2ccc(F)cc2)cc1,-28.3
10,COc1ccccc1N1CCN(C2CCN(C(=O)COc3cccc(C)c3)CC2)CC1.O=C(O)C(=O)O,-67.8
11,Cc1nn(C)c(C)c1S(=O)(=O)N(CC(=O)NCCCOC(C)C)c1ccc(C(C)C)cc1,-69.6
12,O=C(c1ccc(-c2ccc([N+](=O)[O-])cc2)o1)N1CCCC(C(F)(F)F)C1 (stereo not shown),-17
13,CC1(C)C2CC=C(/C=N/NC(=O)c3ccccc3Br)C1C2 (stereo not shown),-2.58
14,O=C(NCC1CCN(c2ccc(S(=O)(=O)N3CCOCC3)cc2)CC1)c1ccc(Cl)cc1,-57.2
15,CCCCCn1c(CN2CCN(C(=O)OCC)CC2)nc2c1c(=O)n(C)c(=O)n2C,-34.6
16,COC(=O)C(Cc1ccccc1)NC(=O)C(CC(C)C)NC(=O)OC(C)(C)C (stereo not drawn) (Boc-Leu-Phe-OMe; configuration not given here),10.7
17,Cc1cc(C)n(-c2nc(SCCN(C)C)c3c4c(sc3n2)COC(C)(C)C4)n1,-59.1
18,CCC(=O)N1CCN(c2nc(CC)nc3sc4c(c23)CCCC4)CC1,-71.7
19,COc1ccc(NC(=O)C(=O)NNC(=O)C(C)Oc2ccc(Cl)cc2Cl)cc1 (stereo not shown),19
